The full data set covers some 8,800 targets. This sample favours those with a hit. About 0.5% of all pairs of compound and target were hits.
Columns and labels:
Experiment in all cases: log2 fold change, soluble protein after heating vs DMSO (PISA); higher = thermal stabilisation; K562 lysate, 10 uM; active = over 0.2 and 3.5 SD of the protein, either way, in both replicates (recomputed)
[1] = compound: C1=CC=C(C=C1)[C@H](COC2=CC3=C(C=C2)NC(=O)N3)NC(=O)C4=CC=CN(C4=O)CC5=CC(=C(C=C5)F)F
Method in brief: (§1)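 K562 pellets were dounce-homogenised in PBS pH 7.4 with 1 mM MgCl2, and the crude extract at 1 mg/mL protein was treated with 10 μM compound for 30 min. Aliquots were heated for 3 min across 48°C-58°C, pooled, and brought to 0.5% NP-40 at 4°C; soluble protein was the supernatant after 21,000xg for 90 min. Soluble protein was quantified by TMTpro 16plex LC-MS/MS with channel sums equalised, and reported as log2 fold change in thermal stability against DMSO controls, with values from duplicates.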

[2] = compound: CC1=C(SC2=C1C(=N[C@H](C3=NN=C(N32)C)CC(=O)N)C4=CC=C(C=C4)Cl)C
Method in brief: as §1

[3] = compound: CC1=C2C(=CC=C1)N=C(N(C2=O)C3=CC=CC=C3C)CN4C=NC5=C(N=CN=C54)N
Method in brief: as §1

[4] = compound: Cc1sc2c(c1C)C(c1ccc(Cl)cc1)=N[C@@H](CC(=O)OC(C)(C)C)c1nnc(C)n1-2
Method in brief: as §1

[5] = compound: c1ccc([C@@H]2C[C@H]2NC2CCNCC2)cc1
Method in brief: as §1

Measured: log2 fold change

NDUFAF5 (UniProt Q5TEU4)
Sequence of UniProt Q5TEU4 (Q5TEU4 whole entry, looked up): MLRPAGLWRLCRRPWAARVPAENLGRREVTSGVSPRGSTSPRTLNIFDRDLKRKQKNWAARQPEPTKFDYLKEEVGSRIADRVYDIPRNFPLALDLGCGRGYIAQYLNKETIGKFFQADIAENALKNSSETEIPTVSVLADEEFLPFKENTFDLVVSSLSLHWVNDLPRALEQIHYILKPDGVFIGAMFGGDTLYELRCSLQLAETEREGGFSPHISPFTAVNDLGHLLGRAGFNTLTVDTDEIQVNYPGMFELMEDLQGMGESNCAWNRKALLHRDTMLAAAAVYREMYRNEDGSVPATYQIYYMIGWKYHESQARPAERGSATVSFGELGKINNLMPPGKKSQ
inactive: [1] 0.078 | [2] 0.016 | [3] 0.026 | [4] -0.174 | [5] 0.004

NF1 (UniProt P21359)
inactive: [1] -0.03 | [2] -0.01 | [3] 0.03 | [4] -0.009 | [5] 0.016

NELFCD (UniProt Q8IXH7)
Sequence of UniProt Q8IXH7 (Q8IXH7 whole entry, looked up): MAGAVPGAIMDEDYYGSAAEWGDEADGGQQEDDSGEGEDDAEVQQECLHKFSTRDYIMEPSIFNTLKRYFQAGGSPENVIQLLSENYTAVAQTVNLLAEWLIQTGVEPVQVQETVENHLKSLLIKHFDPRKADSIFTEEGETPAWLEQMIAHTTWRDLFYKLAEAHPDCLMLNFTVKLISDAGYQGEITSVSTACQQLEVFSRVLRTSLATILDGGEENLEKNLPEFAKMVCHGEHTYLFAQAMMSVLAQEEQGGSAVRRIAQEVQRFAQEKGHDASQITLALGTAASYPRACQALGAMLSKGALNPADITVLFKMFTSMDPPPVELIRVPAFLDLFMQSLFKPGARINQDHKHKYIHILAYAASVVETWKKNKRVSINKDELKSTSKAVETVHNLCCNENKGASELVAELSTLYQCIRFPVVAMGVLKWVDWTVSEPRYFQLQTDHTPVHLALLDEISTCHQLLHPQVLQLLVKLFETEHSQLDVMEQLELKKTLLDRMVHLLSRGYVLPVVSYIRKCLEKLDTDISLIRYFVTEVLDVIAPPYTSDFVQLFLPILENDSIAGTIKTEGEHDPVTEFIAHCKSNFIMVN
inactive: [1] -0.035 | [2] 0.023 | [3] 0.018 | [4] 0.003 | [5] 0.025

NAA30 (UniProt Q147X3)
Sequence of UniProt Q147X3 (Q147X3 whole entry, looked up): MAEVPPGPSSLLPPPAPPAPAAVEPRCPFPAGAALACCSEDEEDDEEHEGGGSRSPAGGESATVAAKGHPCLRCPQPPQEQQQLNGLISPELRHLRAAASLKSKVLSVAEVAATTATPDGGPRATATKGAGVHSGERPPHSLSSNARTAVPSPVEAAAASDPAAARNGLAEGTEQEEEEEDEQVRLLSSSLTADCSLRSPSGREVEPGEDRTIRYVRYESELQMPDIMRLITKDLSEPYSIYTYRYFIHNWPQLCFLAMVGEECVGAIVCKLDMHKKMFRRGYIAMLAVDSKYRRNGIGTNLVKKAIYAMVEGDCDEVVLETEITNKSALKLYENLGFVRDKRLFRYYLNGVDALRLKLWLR
inactive: [1] 0 | [2] 0.018 | [3] 0.033 | [4] 0.02 | [5] -0.013

NSUN2 (UniProt Q08J23)
Sequence of UniProt Q08J23 (Q08J23 whole entry, looked up): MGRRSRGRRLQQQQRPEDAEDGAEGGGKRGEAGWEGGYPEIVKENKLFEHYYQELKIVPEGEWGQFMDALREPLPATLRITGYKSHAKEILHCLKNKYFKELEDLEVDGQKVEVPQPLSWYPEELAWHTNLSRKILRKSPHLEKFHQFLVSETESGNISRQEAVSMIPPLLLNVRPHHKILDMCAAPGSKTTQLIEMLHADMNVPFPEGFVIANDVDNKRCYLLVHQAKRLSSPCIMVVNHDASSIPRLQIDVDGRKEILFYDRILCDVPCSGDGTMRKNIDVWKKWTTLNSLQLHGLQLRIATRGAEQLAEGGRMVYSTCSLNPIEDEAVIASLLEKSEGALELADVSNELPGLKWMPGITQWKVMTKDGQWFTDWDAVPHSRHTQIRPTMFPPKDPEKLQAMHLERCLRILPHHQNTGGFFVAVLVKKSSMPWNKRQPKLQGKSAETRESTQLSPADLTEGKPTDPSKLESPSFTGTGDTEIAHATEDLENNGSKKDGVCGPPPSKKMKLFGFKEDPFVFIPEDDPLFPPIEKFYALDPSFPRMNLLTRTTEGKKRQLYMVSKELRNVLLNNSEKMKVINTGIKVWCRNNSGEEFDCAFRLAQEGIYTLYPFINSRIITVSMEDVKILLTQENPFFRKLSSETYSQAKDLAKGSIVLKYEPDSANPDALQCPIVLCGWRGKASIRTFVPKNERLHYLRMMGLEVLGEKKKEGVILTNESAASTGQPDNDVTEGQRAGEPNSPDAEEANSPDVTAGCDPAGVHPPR
inactive: [1] -0.016 | [2] 0.011 | [3] -0.009 | [4] 0.021 | [5] 0.019

PBK (UniProt Q96KB5)
Sequence of UniProt Q96KB5 (Q96KB5 whole entry, looked up): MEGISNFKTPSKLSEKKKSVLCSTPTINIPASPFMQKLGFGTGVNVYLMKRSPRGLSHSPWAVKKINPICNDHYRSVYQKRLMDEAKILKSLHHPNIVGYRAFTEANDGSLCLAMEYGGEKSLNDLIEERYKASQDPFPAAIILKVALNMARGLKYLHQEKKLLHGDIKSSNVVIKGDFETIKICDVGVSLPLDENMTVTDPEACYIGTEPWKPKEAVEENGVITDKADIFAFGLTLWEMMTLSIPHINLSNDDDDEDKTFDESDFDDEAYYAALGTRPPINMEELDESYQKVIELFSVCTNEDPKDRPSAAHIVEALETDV
inactive: [1] -0.002 | [2] 0.006 | [3] 0.006 | [4] 0.023 | [5] 0.029

NFAT5 isoform 5 (UniProt O94916)
Sequence of UniProt O94916 (O94916 whole entry, looked up): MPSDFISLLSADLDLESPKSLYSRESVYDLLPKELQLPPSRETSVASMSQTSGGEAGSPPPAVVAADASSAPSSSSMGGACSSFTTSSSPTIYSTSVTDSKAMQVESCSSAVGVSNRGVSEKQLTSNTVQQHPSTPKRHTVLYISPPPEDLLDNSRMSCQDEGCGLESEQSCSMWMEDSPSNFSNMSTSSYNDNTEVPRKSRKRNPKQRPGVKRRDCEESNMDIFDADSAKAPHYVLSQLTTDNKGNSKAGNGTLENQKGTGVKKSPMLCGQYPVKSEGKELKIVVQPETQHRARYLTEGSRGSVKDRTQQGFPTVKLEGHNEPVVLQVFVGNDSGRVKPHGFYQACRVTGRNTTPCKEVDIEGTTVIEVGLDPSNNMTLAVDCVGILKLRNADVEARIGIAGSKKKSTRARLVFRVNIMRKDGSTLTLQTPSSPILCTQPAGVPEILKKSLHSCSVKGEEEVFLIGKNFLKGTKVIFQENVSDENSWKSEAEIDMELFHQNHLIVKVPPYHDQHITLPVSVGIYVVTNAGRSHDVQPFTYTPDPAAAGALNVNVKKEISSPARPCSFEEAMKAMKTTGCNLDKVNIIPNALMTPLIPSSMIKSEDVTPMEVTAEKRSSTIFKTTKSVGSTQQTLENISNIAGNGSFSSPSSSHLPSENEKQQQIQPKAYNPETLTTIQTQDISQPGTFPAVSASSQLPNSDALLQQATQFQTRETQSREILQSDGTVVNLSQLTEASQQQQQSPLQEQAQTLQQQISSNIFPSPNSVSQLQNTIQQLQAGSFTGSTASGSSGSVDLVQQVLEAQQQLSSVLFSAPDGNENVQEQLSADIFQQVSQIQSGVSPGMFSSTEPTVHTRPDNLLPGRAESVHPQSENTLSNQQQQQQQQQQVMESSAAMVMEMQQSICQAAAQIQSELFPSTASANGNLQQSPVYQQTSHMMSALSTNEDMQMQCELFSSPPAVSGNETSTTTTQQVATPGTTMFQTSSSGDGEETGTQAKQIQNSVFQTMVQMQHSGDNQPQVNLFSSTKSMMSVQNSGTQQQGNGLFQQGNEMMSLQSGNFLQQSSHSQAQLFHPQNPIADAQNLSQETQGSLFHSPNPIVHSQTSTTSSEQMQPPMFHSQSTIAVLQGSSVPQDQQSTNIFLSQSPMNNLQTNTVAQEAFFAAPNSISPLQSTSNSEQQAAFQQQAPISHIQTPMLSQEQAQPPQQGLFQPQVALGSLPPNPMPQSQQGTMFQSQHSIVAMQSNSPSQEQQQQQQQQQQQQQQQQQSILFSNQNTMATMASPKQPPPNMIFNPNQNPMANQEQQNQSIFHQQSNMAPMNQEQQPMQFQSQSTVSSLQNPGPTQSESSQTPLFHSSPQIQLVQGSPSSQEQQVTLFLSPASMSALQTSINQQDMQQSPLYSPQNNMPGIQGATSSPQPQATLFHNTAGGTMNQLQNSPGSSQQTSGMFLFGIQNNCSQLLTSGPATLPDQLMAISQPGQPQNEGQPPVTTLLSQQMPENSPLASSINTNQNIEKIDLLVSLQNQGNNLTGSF
inactive: [1] 0.12 | [2] -0.028 | [3] 0.009 | [4] -0.02 | [5] -0.007

MVB12A (UniProt Q96EY5)
inactive: [1] 0.006 | [2] 0.032 | [3] 0.017 | [4] 0.032 | [5] 0.059

NFKBIE (UniProt O00221)
Sequence of UniProt O00221 (O00221 whole entry, looked up): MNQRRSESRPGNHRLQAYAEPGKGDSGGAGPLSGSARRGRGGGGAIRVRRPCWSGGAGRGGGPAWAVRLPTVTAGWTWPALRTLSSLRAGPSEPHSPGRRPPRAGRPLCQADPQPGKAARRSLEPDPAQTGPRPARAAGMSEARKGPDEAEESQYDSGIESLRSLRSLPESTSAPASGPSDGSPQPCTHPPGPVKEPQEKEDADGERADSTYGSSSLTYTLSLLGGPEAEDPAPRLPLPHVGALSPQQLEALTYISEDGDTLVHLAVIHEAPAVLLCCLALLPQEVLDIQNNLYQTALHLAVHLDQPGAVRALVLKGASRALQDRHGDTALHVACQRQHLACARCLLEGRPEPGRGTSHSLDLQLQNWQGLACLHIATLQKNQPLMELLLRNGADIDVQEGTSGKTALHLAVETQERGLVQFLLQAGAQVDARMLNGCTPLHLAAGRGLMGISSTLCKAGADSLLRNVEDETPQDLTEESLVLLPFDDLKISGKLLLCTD
inactive: [1] -0.014 | [2] -0.068 | [3] 0.033 | [4] 0.081 | [5] -0.087

MTCH2 (UniProt Q9Y6C9)
Sequence of UniProt Q9Y6C9 (Q9Y6C9 whole entry, looked up): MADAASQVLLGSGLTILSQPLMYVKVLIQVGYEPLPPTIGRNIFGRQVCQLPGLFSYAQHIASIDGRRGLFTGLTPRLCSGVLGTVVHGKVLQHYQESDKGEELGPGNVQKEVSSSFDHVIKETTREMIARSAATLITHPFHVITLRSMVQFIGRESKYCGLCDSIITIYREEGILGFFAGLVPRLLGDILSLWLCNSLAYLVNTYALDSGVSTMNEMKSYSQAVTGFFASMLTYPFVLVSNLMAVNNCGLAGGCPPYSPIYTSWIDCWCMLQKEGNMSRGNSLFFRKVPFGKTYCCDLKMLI
inactive: [1] 0.013 | [2] 0.001 | [3] -0.006 | [4] -0.014 | [5] -0.083

PARG (UniProt Q86W56)
inactive: [1] -0.011 | [2] -0.006 | [3] -0.005 | [4] -0.004 | [5] 0.091

MSI2 (UniProt Q96DH6)
inactive: [1] -0.007 | [2] -0.007 | [3] -0.001 | [4] 0.048 | [5] 0.071

NAT1 (UniProt P18440)
inactive: [1] 0.049 | [2] -0.021 | [3] 0.012 | [4] 0.015 | [5] 0.011

OGT (UniProt O15294)
inactive: [1] 0.029 | [2] 0.012 | [3] 0.016 | [4] 0.067 | [5] 0.039

OARD1 (UniProt Q9Y530)
Sequence of UniProt Q9Y530 (Q9Y530 whole entry, looked up): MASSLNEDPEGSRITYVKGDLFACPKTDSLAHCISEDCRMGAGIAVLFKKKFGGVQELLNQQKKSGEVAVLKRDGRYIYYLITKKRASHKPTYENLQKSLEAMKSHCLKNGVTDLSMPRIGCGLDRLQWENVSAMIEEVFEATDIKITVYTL
inactive: [1] -0.005 | [2] -0.014 | [3] 0.035 | [4] 0.044 | [5] -0.005

— the supplement of paper PMC10849652
